PubChem BioAssay AID651871 (Sanford-Burnham Center for Chemical Genomics, 2012)
“And” between values parts separate entries of the source, which are not always exact repeats. Equal entries are not always repeated.

Tested on: HL-1
Assay: protection of cardiomyocytes from stress damage, SAR follow-up, cell-based, panel, H9c2 and HL-1, ATP luminescence, set 2 (AID 651871);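 note: cells exposed to stressor for 2 h before ATP readout; reference of the scale not given here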
Settings: H9c2/HL-1 cardiomyocytes, 2-deoxyglucose stress, with 2-deoxyglucose
[1] = run 4, at 79 µM (top of the series)

Row | SMILES | activity (protection/inhibition) [1] | activity (protection/inhibition) (run 4, at 19.8 µM (top of the series))
1 | CCOC(=O)c1cccc(NC(=O)CNC(=O)c2cc(-c3cc(OC)c(OC)c(OC)c3)nc3ccccc23)c1 | 54.1% | 
2 | COc1ccc2nc(-c3cc(OC)c(OC)c(OC)c3)cc(C(=O)NCC(=O)Nc3ccc(C(C)=O)cc3)c2c1 | 68.7% | 
3 | COc1ccc2c(c1OC)C(=O)N1c3ccccc3C(=O)N(Cc3cccc(Cl)c3Cl)C21 (centres undefined) | 33.5% and -8.11% | 48.1%
